Here are results for five compounds from PubChem BioAssay.

A short description of test [1]: small molecules captured by biotinylated probe aFSTL3 – biochemical, small-molecule microarray, fluorescence 635/667, stem cell growth factor project, primary screen (AID 1064).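 Also: measures binding of the biotinylated anti-FSTL3 antibody to printed compounds.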 Particulars: higher = more signal.
A short description of test [2]: binders from COS7 lysate, DM2A8 probe, primary screen, torsin A project, cell lysate, small-molecule microarray, fluorescence 635/667 (AID 1065). To be noted: higher = more signal, COS7 lysate expressing mutant human TOR1A.
Test [3] in a line: small molecules captured by biotinylated probe aFGF2 – biochemical, small-molecule microarray, fluorescence 635/667, stem cell growth factor project, primary screen (AID 1067).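 Also: measures binding of biotinylated aFGF2 protein to printed compounds on slides; z-score merges feature fluorescence and signal-to-noise across triplicate slides.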 To be noted: higher = more signal.
Test [4] in a line: small molecules captured by biotinylated probe aFGF10 – biochemical, small-molecule microarray, fluorescence 635/667, stem cell growth factor project, primary screen (AID 1071).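 Also: score merges 667 nm spot intensity and signal to noise from triplicate slides.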 To be noted: higher = more signal.
The target of test [5] is Neurogenic locus notch homolog protein 2 (Homo sapiens) (UniProt Q04721). Nature of the test: small molecules binding Notch2 protein – biochemical, small-molecule microarray, 635 nm fluorescence, stem cell growth factors, primary screen (AID 1073). Particulars: higher = more signal.
For test [6], the target named is Pro-neuregulin-1, membrane-bound isoform (Homo sapiens) (UniProt Q02297). Nature of the test: small molecules binding neuregulin-1 protein – biochemical, small-molecule microarray, fluorescence 635/667, psychiatric disease protein project, primary screen (AID 1075).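 Also: score combines 667 nm spot fluorescence with signal to noise.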 To be noted: NRG1 binding, 635 nm fluorescence, higher = more signal.
The subject of test [7] is Neuregulin-1 EGF-like domain. Nature of the test: small molecules binding NRG1 EGF domain – biochemical, small-molecule microarray, 635 nm fluorescence, primary screen (AID 1081).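 Also: binding of the protein to compounds printed on small-molecule microarray slides.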 To be noted: higher = more signal.
A short description of test [8]: FRG1 expression reporter modulators in myotubes – cell-based, C2C12 myotubes, firefly/Renilla luciferase, luminescence, FRG1 inhibition for FSHD, primary screen (AID 1084). Particulars: FRG1 promoter luciferase, higher = more signal, called active from +8 up or from −8 down.
A short description of test [9]: small molecules captured by biotinylated probe aFST – biochemical, small-molecule microarray, fluorescence 635/667, stem cell growth factor project, primary screen (AID 1086).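 Also: score merges 667 nm fluorescence with signal-to-noise of each printed compound spot.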 Particulars: higher = more signal.
Test [10] in a line: binders of probe aHhip on microarray, primary screen, stem cell growth factor project, biochemical, small-molecule microarray, fluorescence 635/667 (AID 1087).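 Also: score merges spot fluorescence at 667nm with spot signal to noise ratio.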 Particulars: higher = more signal.
For test [11], the system named is PRMT1 (protein arginine N-methyltransferase 1). Nature of the test: small molecules binding arginine methyltransferase PRMT1 – biochemical, small-molecule microarray, 635 nm fluorescence, primary screen (AID 1088).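 Also: binding of Prmt1 protein to compounds spotted on small-molecule microarray slides.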 Particulars: higher = more signal.
Test [12] can be described thus: growth effects on S. cerevisiae YJM789 – YJM789 clinical isolate, OD600, 24 h, basal, primary screen (AID 1089).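 Also: growth of clinical yeast isolate S. cerevisiae YJM 789 seeded 1000 cells per well; test concentration not given here.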 Particulars: higher = more signal, called active from +8 up or from −8 down.
The nature of test [13]: S. pombe growth modifiers, basal conditions – strain 972, OD600, 24 h, no modulator, primary screen (AID 1090).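 Also: basal condition with compound alone and no growth modifier present; test concentration not given here.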 To be noted: S. pombe 972 growth, higher = more signal, called active from +8 up or from −8 down.
Test [14] can be described thus: budding yeast growth modifiers under rapamycin – strain BY4716, OD600, 96 h, primary screen (AID 1091). Also: test concentration not given here. To be noted: S. cerevisiae BY4716 + rapamycin, higher = more signal, called active from +8 up or from −8 down.
Test [15] concerns the target Torsin-1A-interacting protein 2 (Homo sapiens) (UniProt Q8NFQ8). Nature of the test: small molecules binding lysate-expressed LULL1 – cell lysate, human LULL1 lysate, 635/667 nm fluorescence, primary screen (AID 1092).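 Also: probe is lysate of COS7 cells overexpressing human LULL1; score merges per-feature 667 nm fluorescence with signal-to-noise.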 Particulars: small-molecule microarray, hLULL1 lysate binding, 635 nm fluorescence; higher = more signal.
Test [16] in a line: optical density change of DRC41 E. coli – strain DRC41, OD650, 24 h, E. coli filamentation project, primary screen (AID 1093).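 Also: MC1000 strain lacking acrAB efflux and sulA so SOS filamentation is blocked; test concentration not given here.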 To be noted: E. coli DRC41 growth, higher = more signal, called active from +8 up or from −8 down.
Test [17] in a line: probe aLefty2 binding to arrayed compounds – biochemical, biotinylated probe, 635/667 nm fluorescence, primary screen (AID 1094).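 Also: score merges spot fluorescence near 667 nm with spot signal-to-noise ratio.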 Particulars: small-molecule microarray, higher = more signal.
The test system of test [18] is Noggin (protein binding on small-molecule microarray). Nature of the test: small molecules binding Noggin protein – biochemical, 635/667 nm fluorescence, primary screen (AID 1095).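 Also: score merges 667 nm feature fluorescence with signal to noise over triplicate slides.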 Particulars: 635 nm fluorescence, higher = more signal.
The target in test [19] is Neurogenic locus notch homolog protein 3 (Homo sapiens) (UniProt Q9UM47). In words: small molecules binding NOTCH3 protein – biochemical, 635/667 nm fluorescence, primary screen (AID 1096). To be noted: small-molecule microarray, 635 nm fluorescence, higher = more signal.
Test [20] can be described thus: probe aEGFR binding to arrayed compounds – biochemical, biotinylated probe, 635/667 nm fluorescence, primary screen (AID 1097).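 Also: probe is a biotinylated anti-EGFR antibody binding compounds printed on slides; score combines fluorescence near 667 nm and signal to noise of each spot.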 Particulars: small-molecule microarray, higher = more signal.

Molecules are shown by their SMILES. Activity calls are given as the source filed them.

Torsin-1A-interacting protein 2 (Homo sapiens), sequence (Q8NFQ8 whole entry, looked up): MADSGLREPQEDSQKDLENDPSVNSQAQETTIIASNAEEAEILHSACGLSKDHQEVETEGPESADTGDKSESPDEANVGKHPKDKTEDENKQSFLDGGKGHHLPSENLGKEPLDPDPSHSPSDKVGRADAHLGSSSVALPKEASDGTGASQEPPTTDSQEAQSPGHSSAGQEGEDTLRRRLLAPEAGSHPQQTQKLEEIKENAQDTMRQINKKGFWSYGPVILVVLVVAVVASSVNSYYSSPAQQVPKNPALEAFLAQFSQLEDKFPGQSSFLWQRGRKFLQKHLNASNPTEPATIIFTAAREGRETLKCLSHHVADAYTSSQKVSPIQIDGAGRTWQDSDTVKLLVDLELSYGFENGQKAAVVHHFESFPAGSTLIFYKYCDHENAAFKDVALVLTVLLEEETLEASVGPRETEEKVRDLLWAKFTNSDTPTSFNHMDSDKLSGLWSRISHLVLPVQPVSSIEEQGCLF
Pro-neuregulin-1, membrane-bound isoform (Homo sapiens), sequence (Q02297 whole entry, looked up, the tested form may be a part, canonical isoform): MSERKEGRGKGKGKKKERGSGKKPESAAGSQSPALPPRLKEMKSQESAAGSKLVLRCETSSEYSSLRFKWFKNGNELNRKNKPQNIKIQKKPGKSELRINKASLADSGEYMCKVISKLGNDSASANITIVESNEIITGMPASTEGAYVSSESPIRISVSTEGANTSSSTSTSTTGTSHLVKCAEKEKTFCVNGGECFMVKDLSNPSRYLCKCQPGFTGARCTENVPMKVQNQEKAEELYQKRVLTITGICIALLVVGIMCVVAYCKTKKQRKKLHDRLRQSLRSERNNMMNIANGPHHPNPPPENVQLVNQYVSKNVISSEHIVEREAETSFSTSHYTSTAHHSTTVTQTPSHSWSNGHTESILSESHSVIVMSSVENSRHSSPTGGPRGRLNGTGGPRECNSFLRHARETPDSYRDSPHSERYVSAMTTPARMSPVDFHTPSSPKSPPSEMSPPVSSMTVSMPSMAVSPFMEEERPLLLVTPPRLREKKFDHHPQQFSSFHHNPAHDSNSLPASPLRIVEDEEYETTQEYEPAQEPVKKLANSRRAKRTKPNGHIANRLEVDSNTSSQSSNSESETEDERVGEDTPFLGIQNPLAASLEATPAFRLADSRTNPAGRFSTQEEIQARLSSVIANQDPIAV
Neurogenic locus notch homolog protein 2 (Homo sapiens), sequence (Q04721 whole entry, looked up, canonical isoform): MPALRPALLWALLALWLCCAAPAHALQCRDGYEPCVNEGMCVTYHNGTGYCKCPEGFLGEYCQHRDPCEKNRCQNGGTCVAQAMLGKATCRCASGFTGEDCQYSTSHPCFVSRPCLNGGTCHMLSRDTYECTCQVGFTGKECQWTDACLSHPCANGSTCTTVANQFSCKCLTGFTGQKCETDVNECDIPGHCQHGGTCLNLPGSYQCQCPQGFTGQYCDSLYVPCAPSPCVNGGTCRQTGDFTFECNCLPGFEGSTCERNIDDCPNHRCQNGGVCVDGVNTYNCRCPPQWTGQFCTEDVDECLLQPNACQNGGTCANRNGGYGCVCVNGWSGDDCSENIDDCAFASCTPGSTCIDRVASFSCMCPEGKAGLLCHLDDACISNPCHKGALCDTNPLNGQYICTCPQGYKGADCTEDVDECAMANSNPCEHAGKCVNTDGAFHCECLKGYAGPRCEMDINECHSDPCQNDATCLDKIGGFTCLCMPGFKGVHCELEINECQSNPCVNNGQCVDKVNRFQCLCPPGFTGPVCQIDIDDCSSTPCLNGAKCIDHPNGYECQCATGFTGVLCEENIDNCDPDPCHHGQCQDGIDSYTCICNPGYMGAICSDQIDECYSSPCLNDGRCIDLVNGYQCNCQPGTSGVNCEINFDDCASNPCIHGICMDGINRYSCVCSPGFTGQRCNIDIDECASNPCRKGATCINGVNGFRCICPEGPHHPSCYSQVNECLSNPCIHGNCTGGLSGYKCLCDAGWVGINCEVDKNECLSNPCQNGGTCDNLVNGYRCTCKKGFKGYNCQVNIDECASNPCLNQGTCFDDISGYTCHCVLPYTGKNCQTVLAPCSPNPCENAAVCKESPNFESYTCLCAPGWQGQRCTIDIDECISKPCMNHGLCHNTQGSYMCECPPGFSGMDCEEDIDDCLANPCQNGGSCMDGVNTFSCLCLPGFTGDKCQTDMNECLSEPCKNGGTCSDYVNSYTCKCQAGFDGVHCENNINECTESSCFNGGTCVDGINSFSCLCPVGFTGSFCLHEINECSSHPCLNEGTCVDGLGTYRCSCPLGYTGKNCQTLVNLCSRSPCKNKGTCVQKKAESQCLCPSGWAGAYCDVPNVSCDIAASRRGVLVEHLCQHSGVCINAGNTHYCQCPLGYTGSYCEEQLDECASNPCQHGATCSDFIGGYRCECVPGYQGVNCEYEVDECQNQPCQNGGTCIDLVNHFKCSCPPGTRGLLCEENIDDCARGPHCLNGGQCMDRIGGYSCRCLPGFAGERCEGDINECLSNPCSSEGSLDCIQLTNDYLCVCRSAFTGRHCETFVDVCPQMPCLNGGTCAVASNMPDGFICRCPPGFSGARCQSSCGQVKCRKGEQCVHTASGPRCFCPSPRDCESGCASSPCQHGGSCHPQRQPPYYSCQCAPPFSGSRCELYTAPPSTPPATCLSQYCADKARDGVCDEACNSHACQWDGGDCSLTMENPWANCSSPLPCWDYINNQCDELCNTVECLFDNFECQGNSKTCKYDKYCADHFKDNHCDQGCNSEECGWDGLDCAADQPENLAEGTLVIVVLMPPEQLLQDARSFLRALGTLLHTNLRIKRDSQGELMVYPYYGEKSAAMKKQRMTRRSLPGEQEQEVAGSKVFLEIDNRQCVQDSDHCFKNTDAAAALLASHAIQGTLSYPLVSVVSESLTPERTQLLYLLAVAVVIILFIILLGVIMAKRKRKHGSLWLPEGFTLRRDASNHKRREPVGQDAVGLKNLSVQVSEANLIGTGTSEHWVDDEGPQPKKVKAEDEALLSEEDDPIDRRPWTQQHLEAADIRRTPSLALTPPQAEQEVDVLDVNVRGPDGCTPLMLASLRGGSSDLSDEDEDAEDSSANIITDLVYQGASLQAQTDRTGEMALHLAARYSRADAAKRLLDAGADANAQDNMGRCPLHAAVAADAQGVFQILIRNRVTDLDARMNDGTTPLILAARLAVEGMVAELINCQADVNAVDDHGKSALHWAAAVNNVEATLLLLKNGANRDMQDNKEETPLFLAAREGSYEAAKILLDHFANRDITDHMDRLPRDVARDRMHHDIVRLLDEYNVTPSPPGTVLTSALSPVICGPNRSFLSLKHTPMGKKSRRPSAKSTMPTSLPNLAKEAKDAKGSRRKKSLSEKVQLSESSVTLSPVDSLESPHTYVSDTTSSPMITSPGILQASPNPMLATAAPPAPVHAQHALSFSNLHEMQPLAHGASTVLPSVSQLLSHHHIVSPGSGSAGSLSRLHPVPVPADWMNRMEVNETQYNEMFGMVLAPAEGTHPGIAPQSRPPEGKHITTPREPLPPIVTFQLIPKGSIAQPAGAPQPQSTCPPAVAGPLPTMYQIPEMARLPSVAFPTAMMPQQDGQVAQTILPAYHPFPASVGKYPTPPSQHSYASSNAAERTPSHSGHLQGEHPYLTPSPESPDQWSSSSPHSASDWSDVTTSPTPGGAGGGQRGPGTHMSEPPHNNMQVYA

`CC(C)(C)N1C(=O)[C@H]2[C@H]3[C@H](O)[C@H](O)CC(=NOCc4ccccc4)[C@H]3CC[C@H]2C1=O`: the composite z-score in test [1] was 1.55; in test [2] it was 0.636; in test [3], -0.0006; in [4], -0.0753; in test [5], -0.224; in [6] it was -0.102. Moreover, the composite z-score in test [7] is -0.559; in [9] it was 0.687; in test [10] it was -0.119; in test [11] it was -0.201; in test [15], 0.351; in test [17], 0.439. In addition, the composite z-score in test [18] was -0.616; in [19], -0.288; in test [20], -0.125. The z-score in test [8] is 0.431 (inactive); in test [12] it was -0.612 (inactive); in [13], -0.925 (inactive); in [14] it was -0.22 (inactive); in test [16], 0.662 (inactive).

`C[C@@H]1C=CCC(=O)OC[C@H]2O[C@@H](C=C[C@@H]2O)[C@H](C)C=CCC(=O)OC1`: the composite z-score in [1] was -0.711; in test [2], 2.13; in test [3] it was -0.175; in [4] it was -0.32; in test [5] it was -0.302; in test [6], -1.03. For the same compound, the composite z-score in [7] was 0.765; in test [9], -0.291; in test [10], 0.28; in test [11] it was 1.55; in [15], -1.24; in [17] it was -0.254. Also, the composite z-score in test [18] was 1.86; in test [19] it was 0.595; in test [20] it was -0.0455. Besides, the z-score was -1.28 (inactive) in [8]; -2.12 (inactive) in [12]; -1.24 (inactive) in [13]; -0.618 (inactive) in [14]; -0.293 (inactive) in [16].

Regarding `CCOC(=O)[C@H](CC(C)C)NC(=O)CCC1CC(OC(=O)NCCc2ccc(F)cc2)CC2(CCCC(COC(=O)NCCc3ccc(Cl)cc3)O2)O1` (stereo not given in full), the composite z-score in test [1] is -0.543; in [2], 1; in test [3] it was -0.0267; in test [4], 0.491; in test [5], 0.74; in test [6], 0.0742. Besides, the composite z-score in test [7] is 1.06; in test [9] it was 0.197; in [10], 0.208; in test [11] it was 1.26; in test [15], 1.97; in test [17], -0.0021. Further, the composite z-score was 0.948 in [18], 0.773 in [19] and -0.123 in test [20]. For the same compound, the z-score is 1.57 (inactive) in [8]; -0.623 (inactive) in test [12]; 0.485 (inactive) in [13]; -0.518 (inactive) in test [14]; -0.296 (inactive) in test [16].

In the case of `O=C(C=Cc1ccc2c(c1)OCO2)c1ccc(F)cc1`, the composite z-score was -0.0346 in [1]; 0.668 in test [2]; 0.0173 in test [3]; 0.3 in test [4]; -0.207 in [5]; -0.204 in test [6]. Also, the composite z-score was -0.0248 in [7]; 0.348 in test [9]; -0.0994 in test [10]; -0.458 in [11]; -0.779 in [15]; -0.132 in test [17]. For the same compound, the composite z-score in test [18] came to 0.87; in test [19], 0.142; in test [20] it was 0.131. The z-score in test [8] is 0.964 (inactive); in [12], -0.935 (inactive); in [13], -15.1 (active); in test [14], 3.87 (inactive); in [16] it was 0.704 (inactive).

For the compound `COc1ccc(O[C@H]2C=C[C@@H](c3ccccc3)O[C@@H]2COC(=O)CCC(C)=NOC[C@@H](O)[C@H]2O[C@@H]3OC(C)(C)O[C@@H]3[C@H]2O)cc1`, the composite z-score is -0.522 in test [1]; 0.62 in test [2]; -0.102 in test [3]; 0.497 in [4]; 0.624 in test [5]; 0.0094 in [6]. Moreover, the composite z-score is 0.724 in test [7]; 0.659 in test [9]; -0.0994 in test [10]; 1.34 in test [11]; 1.48 in test [15]; -0.103 in [17]. The figures for the composite z-score in test [18], in test [19] and in test [20] were 1.41, 0.763 and -0.0592, respectively. Further, the z-score was 0.452 (inactive) in test [8]; 0.671 (inactive) in test [12]; 0.0839 (inactive) in test [13]; -0.37 (inactive) in test [14]; 0.875 (inactive) in test [16].
